# Data from the supplement of paper PMC7156485.
# ± gives the standard deviation of the averaged measurements.
# System: HCC1569
# Assay: cell number relative to DMSO (% of DMSO); higher = more cells (less growth inhibition / toxicity)
# Conditions: concentration: 10 µM; 24 h
# How it was run: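 After 24 h at 37 °C with compounds at 10 µM, in triplicate, HCC1569 and TDF cells were fixed with 3.7% formaldehyde. Immunostaining used a rabbit anti-H1.0 antibody and an AlexaFluor 647 secondary, with DAPI, and six fields per well were imaged at ×10. H1.0 nuclear intensity or cell number is presented as percent of the plate control, from the median of replicates, with HCC1569 values smoothed for positional effects.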
# 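Also: TDF denotes transformed human dermal fibroblasts of mesenchymal origin.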
row,SMILES,cell number
1,O=c1cc(-c2ccc(O)cc2)oc2cc(OC3OC(CO)C(O)C(O)C3O)cc(O)c12 (configuration not stated) [Apigenin-7-glucoside],98.2
2,"O=c1ccc2ccc(O)c(O)c2o1 [7,8-dihydroxy-2H-chromen-2-one]",99.2
3,COc1cc2c(CCNC(C)=O)c[nH]c2cc1O [6-Hydroxymelatonin],100
4,O=c1[nH]ccc2c(S(=O)(=O)N3CCCNCC3)cccc12,106
5,Nc1nc(=O)c2ncn(COC(CO)CO)c2[nH]1 [Ganciclovir],105 ± 4
6,NC(CS(=O)O)C(=O)O [L-Cysteinesulfinic Acid],102
7,CC(C)(O)c1ccccc1CCC(SCC1(CC(=O)O)CC1)c1cccc(C=Cc2ccc3ccc(Cl)cc3n2)c1 (configuration not stated) [Montelukast],101
8,CCCCC(C)(O)CC=CC1C(O)CC(=O)C1CCCCCCC(=O)OC (configuration not stated) [Misoprostol],106
9,Nc1ccc(N2C(=O)c3ccccc3C2=O)c(Cl)c1 [N-(4-Amino-2-chlorophenyl)phthalimide],103
10,CC(=O)Nc1nc(C)c(S(=O)(=O)Nc2ccc(C(O)(C(F)(F)F)C(F)(F)F)cc2)s1,97.5
11,COC1C=COC2(C)Oc3c(C)c(O)c4c(O)c(cc(O)c4c3C2=O)NC(=O)C(C)=CC=CC(C)C(O)C(C)C(O)C(C)C(OC(C)=O)C1C (configuration not stated),103
12,O=C(O)c1cn(C2CC2)c2cc(N3C[C@@H]4C[C@H]3CN4)c(F)cc2c1=O,99.1
13,COC1C(OC(=O)c2ccc(C)[nH]2)C(O)C(Oc2ccc3c(O)c(NC(=O)c4c[nH]c(C(=O)Nc5c(O)c6ccc(OC7OC(C)(C)C(OC)C(OC(=O)c8ccc(C)[nH]8)C7O)c(C)c6oc5=O)c4C)c(=O)oc3c2C)OC1(C)C (configuration not stated) [Coumermycin A1],94.7
14,CC(C)c1ccc2oc3nc(N)c(C(=O)O)cc3c(=O)c2c1,104
15,CC1CCC2(C(=O)O)CCC3(C)C(=CCC4C5(C)CC(O)C(O)C(C)(CO)C5C(O)CC43C)C2C1C (configuration not stated) [Madecassic acid],105
16,Br.C=CCN1CCc2c(cc(O)c(O)c2Br)C(c2ccccc2)C1 (stereo not drawn) [R(+)-6-Bromo-APB hydrobromide],89.1

row,SMILES,cell number
1,Cc1onc(-c2ccccc2)c1C(=O)NC1C(=O)N2C1SC(C)(C)C2C(=O)[O-] (configuration not stated) [Oxacillin],99.8
2,CCCCCC=CCC=CCC=CCC=CCCCC(=O)O [Arachidonic acid],104 ± 6.4
3,C=CC1CN2CCC1CC2C(O)c1ccnc2ccc(OC)cc12.Cl.O (configuration not stated),99.6
4,CC(=O)OCC1=C(C(=O)[O-])N2C(=O)C(NC(=O)CSc3ccncc3)C2SC1.[Na+] (configuration not stated) [Cephapirin sodium],101
5,CC(=O)OC1C(=O)C2(C)C(O)CC3OCC3(OC(C)=O)C2C(OC(=O)c2ccccc2)C2(O)CC(OC(=O)C(O)C(NC(=O)c3ccccc3)c3ccccc3)C(C)=C1C2(C)C (configuration not stated) [Taxol],60.2 ± 4.1
6,CCC(=O)c1ccc2c(c1)N(CCCN(C)C)c1ccccc1S2.Cl [Propionylpromazine hydrochloride],97.4
7,O=C(Nc1ncc(-c2cc(C(F)F)nn2-c2c(Cl)cccc2Cl)s1)C1CC1,52.3
8,CC(C)(C)c1onc(OCP(=O)(O)O)c1CC(N)C(=O)O (configuration not stated),104
9,C#CC1(O)CCC2C3CCC4=Cc5oncc5CC4(C)C3CCC21C (configuration not stated) [Danazol],97.02 ± 0.7
10,Oc1cccc(-c2nc(N3CCOCC3)c3oc4ncccc4c3n2)c1,56.8
11,CC(=O)O.NC(N)=NN=Cc1c(Cl)cccc1Cl [Guanabenz acetate],104
12,"CC(C)NCC(O)c1ccc(O)c(O)c1.Cl (single isomer, unassigned; (-)) [(-)-Isoproterenol hydrochloride]",104
13,CC1(C)CCC2(C(=O)O)CCC3(C)C(=CCC4C5(C)CCC(O)C(C)(C)C5CCC43C)C2C1 (configuration not stated) [Oleanolic acid],101
14,CC1(C)C2CCC1(C(=O)O)C(=O)C2 (configuration not stated) [Ketopinic acid],103
15,COc1ccc(-c2cc(=O)c3ccc(O)cc3o2)cc1 [Pratol],98.5
16,CC1CCC2(C(=O)O)CCC3(C)C(=CCC4C5(C)CC(O)C(O)C(C)(CO)C5CCC43C)C2C1C (configuration not stated) [Asiatic acid],104
